The panel holds about 79,000 compounds, 15% with a hit somewhere; the sample as a whole holds those more often. A number with no mark means an inactive call. Calls of active or inactive are those of the source. Rule as the data show it: active = growth inhibition above about 70%; inactive = the rest.
Assays:
[1] = NCI Yeast Anticancer Drug Screen. Data for the rad50 strain (AID 155);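 also: 0% = growth of vehicle-only cultures of the same strain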; conditions: S. cerevisiae rad50 strain growth inhibition; at 50.0 µM; stronger effect = higher value
Summary of the method: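 DNA repair mutant yeast, compound exposure, growth read-out; inhibition is taken relative to vehicle.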

[2] = NCI Yeast Anticancer Drug Screen. Data for the mec2-1 strain (AID 157); conditions: S. cerevisiae mec2-1 strain, at 50.0 µM, stronger effect = higher value
Summary of the method: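 Yeast mec2-1 mutant treated with compound. Readout: growth inhibition vs vehicle controls.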

[3] = NCI Yeast Anticancer Drug Screen. Data for the sgs1 mgt1 strain (AID 161);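 also: 0% = growth of cultures given vehicle only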; conditions: S. cerevisiae sgs1 mgt1 strain, at 50.0 µM, stronger effect = higher value
Summary of the method: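 Inhibition of yeast growth, normalised to vehicle-treated controls, is reported for a strain bearing genetic alterations in DNA damage repair.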

[4] = NCI Yeast Anticancer Drug Screen. Data for the cln2 rad14 strain (AID 165);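 also: 0% = growth equal to vehicle treated cultures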; conditions: S. cerevisiae cln2 rad14 strain, at 50.0 µM, stronger effect = higher value
Summary of the method: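 cln2 rad14 yeast strain; compound exposure; growth inhibition read vs vehicle controls.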

[5] = NCI Yeast Anticancer Drug Screen. Data for the bub3 strain (AID 167); conditions: S. cerevisiae bub3 mutant strain, at 50.0 µM, stronger effect = higher value
Summary of the method: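 In this screen, a yeast mutant lacking normal mitotic checkpoint function is challenged with compound. Relative growth versus vehicle gives the inhibition value.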

[6] = NCI Yeast Anticancer Drug Screen. Data for the mlh1 rad18 strain (AID 175); conditions: S. cerevisiae mlh1 rad18 strain growth inhibition; at 50.0 µM; stronger effect = higher value
Summary of the method: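 Yeast w/ defined DNA-repair lesions; compound exposure; growth vs vehicle controls → % inhibition.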

Row | SMILES | growth inhibition [1] | growth inhibition [2] | growth inhibition [3] | growth inhibition [4] | growth inhibition [5] | growth inhibition [6]
1 | NC(=O)c1ccc(I)cc1 | 1.75% | 9.3% | 4% | -30.1% | -37% | 8.25%
2 | NC(=O)c1csc(Nc2csc(N)n2)n1 | -6.05% | -15.5% | -6.35% | -13.6% | 18.8% | -26.6%
3 | O=C(NC(CSC(=O)c1ccccc1)C(=O)O)c1ccccc1 (stereo not given) | 3.2% | -8.5% | -2.6% | -22.1% | 6.8% | 7.45%
4 | CCN(CC)C(=O)C1Cc2ccccc2N(C)C1 (stereo not given) | -16.6% | -8.5% | -10.4% | -41.5% | 3.05% | -2.85%
5 | N=C1N=C(N)C(CCCOc2cc(Cl)ccc2Cl)(CCCOc2cc(Cl)ccc2Cl)C(N)=N1 | 99% (active) | 95.5% (active) | 97.4% (active) | 98.5% (active) | 98.9% (active) | 98% (active)
6 | Cc1ccc(Cl)cc1NC(=O)CCc1ccccc1 | 3.7% | 22.1% | 23.6% | -1.6% | 4.25% | 21.1%
7 | CCOC(=O)O/C(C)=C\c1ccccc1Cl | 0.4% | -1.15% | -7.75% | 7.75% | -5.85% | 5.7%
8 | NC(=O)c1[nH]c(COCCO)nc1N | -20.4% | -10.4% | 14% | -14.9% | 7.05% | 22.4%
9 | O=C(OC(=O)c1cccc2ccccc12)c1cccc2ccccc12 | -5.15% | -7.75% | 2.3% | 43.3% | 12% | 13.2%
10 | O=C(OCCNC(=O)N1CCOCC1)OCCNC(=O)N1CCOCC1 | -16.8% | -2% | -8.55% | 40.6% | -3.2% | 11.3%
11 | CCCCCCCCCO/N=C\c1c2c(O)c3c(O)c(C)c4c(c3c1O)C(=O)C(C)(O/C=C\C(OC)C(C)C(OC(C)=O)C(C)C(O)C(C)C(O)C(C)/C=C\C=C(\C)C(=O)N2)O4 (stereo not given) | -1.15% | 19.9% | 11.5% | -13.9% | -6.6% | 30.8%
12 | CCCC(C(=O)O)(c1ccccc1)c1ccccc1 | 11.3% | 0.55% | 5.45% | -24.9% | 7.5% | 1.8%
13 | N#CCCC1(CCC#N)CCc2ccccc2C1=O | 26.6% | 1.2% | 24.6% | 25.9% | 8.1% | 40%
14 | CCCC(=O)Oc1cc(C)ccc1C(C)(C)C | -17.9% | -22.6% | -12.3% | -33.6% | -35.6% | -42%
15 | Clc1cccc(Cl)c1C(Nc1ncccn1)Nc1ncccn1 | 12.2% | 14.8% | 12.1% | -16.4% | 9.6% | 20.4%
16 | O=C1C(N=Nc2ccccc2)Sc2nc3ccccc3n21 (stereo not given) | -16.1% | -3.2% | 2.85% | -52% | 4.5% | -9.1%
17 | O=C(Nc1ccc([N+](=O)[O-])cc1)OC1CCS(=O)(=O)C1 (stereo not given) | -0.2% | 6.15% | -3.65% | 13.7% | 8.6% | -1.65%
18 | CCOC(=O)Cn1/c(=N/N=C(\C)c2ccc([N+](=O)[O-])o2)sc2cc(Cl)ccc21 | -5.75% | 9.05% | 4.8% | 14.3% | -4.15% | 3.35%
19 | CN(CCSCC(N)C(=O)O)CCSCC(N)C(=O)O (stereo not given) | 5% | 11.2% | 0.7% | 29.4% | -58% | 28.6%
20 | CCOC(=O)CCC(NC(=O)c1ccc(N=Cc2nc3ccccc3nc2-c2ccccc2)cc1)C(=O)OCC (stereo not given) | 4.35% | 0.95% | 6.8% | 14.5% | 11.8% | -7.7%

Row | SMILES | growth inhibition [1] | growth inhibition [2] | growth inhibition [3] | growth inhibition [4] | growth inhibition [5] | growth inhibition [6]
21 | Cc1cc(=O)oc2c(C)c(O)ccc12 | 0% | -16.5% | -3.15% | 13.7% | -16.6% | 16.4%
22 | CCc1cccc(C(C)CC)c1NC(=O)CC1C(=O)Nc2ccccc2S1=O (stereo not given) | 15.2% | 0.65% | 7.2% | 18.1% | 32.5% | 15.2%
23 | COC(=O)C1CCCN1C(=O)C(C)=O (stereo not given) | 16.9% | 10.4% | -4.85% | -40.5% | 5.4% | -5.45%
24 | CCOc1ccc(C2=NN(CC)C(=O)C(C3C(=O)N(c4ccccc4)N=C3C)C2)cc1 (stereo not given) | 4.8% | -7.3% | -0.35% | -30.9% | -22.3% | -10.2%
25 | COC(=O)CCC(CCC(=O)OC)([N+](=O)[O-])[N+](=O)[O-] | 0.4% | -1.95% | 4.5% | -55.6% | 10.7% | 3.3%
26 | CN(C)Cc1cc(N=Nc2c(Cl)cccc2Cl)ccc1O | 14.4% | 19.8% | 8.35% | 1.95% | 28% | 18.4%
27 | CCN(CC)[Si](C)(C)N(CC)CC | -20.2% | -24.4% | -1.2% | -41% | -4.5% | 8.1%
28 | O=C1c2ccccc2C(=O)N1OCc1csc(-c2ccccc2)n1 | 5.5% | 6.25% | -4.2% | 5.25% | 0.95% | 27.4%
29 | CC(C)C[N+](=O)[O-] | -23.4% | -21.1% | -4.05% | -12.7% | -1.25% | 11.3%
30 | CCCCCCCCCCCCCCCCCCNc1nc(=O)n(C2CC(O)C(COP(=O)(O)O)O2)cc1F (stereo not given) | 12.9% | 12.6% | 16.8% | 17% | 9.25% | -23%
31 | Nc1nnc(-c2cccc(-c3nnc(N)o3)c2)o1 | -13.5% | -24.6% | -9.8% | -41.4% | -6.5% | -15.1%
32 | C=CCNC(=S)Nc1cccc(O)c1 | -8.05% | -11.6% | -11.6% | -31.8% | -10.9% | -2.55%
33 | O=[N+]([O-])c1ccc(CS(=O)(=O)O)cc1 | 6.25% | -9.05% | -6.4% | -15.1% | 8.8% | -5.6%
34 | O=C(O)c1c[nH]c(=O)[nH]c1=O | 1.25% | -5.4% | 1.25% | -5.55% | 0.65% | -7.5%
35 | CCOC(=O)C1=C(c2ccccc2)N=c2ccccc2=S1C (stereo not given) | 7.25% | -2.3% | 18.1% | -3.35% | 5.1% | 20.4%
36 | CCN(CC)CCN(Cc1ccccc1)C(=S)NC(=O)c1ccccc1 | -4.35% | 2.15% | -5.25% | -5.8% | 7.35% | -19.5%
37 | Clc1ccc(C2NC(c3ccccc3)c3c(ccc4ccccc34)O2)cc1Cl (stereo not given) | 86.2% (active) | 92.6% (active) | 92.2% (active) | 88.2% (active) | 90.5% (active) | 92.1% (active)
38 | CCC(c1ccccc1)c1cc(C(C)(C)C)cc(C(C)(C)C)c1O (stereo not given) | 31.9% | -36% | -15.4% | -2.25% | 25.4% | 0.95%
39 | CCOC(=O)NC(CC)c1ccc2oc3ccccc3c2c1 (stereo not given) | -10.5% | 1.9% | 20.4% | -4.15% | 32% | -15.3%
40 | CCN(CC)CCOC(=O)C(S)(c1ccccc1)C1CCCCC1 (stereo not given) | 13.8% | -7.3% | 1% | -12.8% | -12.7% | 16.9%
